In the library only some 7.9% were active in any assay of this set; here they are far more common.
HCV inh = blocks hepatitis C virus; Huh7.5.1 HCVcc-Cre infection, luciferase reporter, 44 h; Potency, µM (top dose mostly 41.8 µM), for the others: top-dose activity change, negative = inhibition, actives largely listed as inhibitors; actives 3.4% (n = 340,000); AID 651820; active = well fitted inhibition curve with a large enough effect; inconclusive = small, poorly fitted or top-dose-only effect, or another doubt; inactive = no such curve, though single readings can be large or run the other way; note: potency is the fitted concentration of half-maximal effect
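Infectious HCVcc-Cre (~0.5 moi) was added to cells just after compound, with cells seeded 4 h earlier at 1,000 per well. Luciferase activity after 44 h culture reported infection; substrate was incubated 15 min at room temperature before reading.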
HCMV inh = blocks human cytomegalovirus replication; HFF cells, HCMV-luciferase reporter, 72 h; active compounds read low; activity change, negative = inhibition, % at 57.5 µM; actives 4.5% (n = 410,000); in the data active = activity change below about -60%; inconclusive = no clear call, values can overlap the other calls; inactive = above about -39%
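After 16 h attachment at 37C, HFF cells received test compound and HCMV-luciferase (1 PFU/cell); reporter luminescence read 72 h later, data normalized against buffer-only and known inhibitor Salinomycin.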
FMDV inh = blocks foot and mouth disease virus; FMDV antiviral cell-based qHTS; Potency, µM (titrated, usually from 57.9 µM), for inactives: at the top dose activity change, negative = inhibition, actives largely listed as inhibitors; actives 1.2% (n = 410,000); AID 1159524; calls by dose curve; tested in HEK293T cells; note: read-out not given here; potency is the fitted concentration of half-maximal effect; nearly all actives have a fitted effect of over 45% in size
MARV entry inh = Marburg virus entry inhibition; Marburg virus pseudotyped entry inhibition, cell reporter; Potency, µM (titrated, usually from 37.8 µM), for the others: at the top dose activity change, negative = inhibition, hits mostly inhibitors; actives 1.8% (n = 300,000); AID 540276; calls by dose curve; tested in HEK293 cells; note: potency is the fitted concentration of half-maximal effect
Lassa entry inh = blocks Lassa virus binding to or entry into cells; actives 1.2% (n = 300,000); Lassa virus pseudotype entry inhibition, cell reporter; AID 540256; Potency, µM (series often up to 37.9 µM), without a hit: at the top dose activity change, negative = inhibition, actives largely listed as inhibitors; calls by dose curve; tested in HEK293 cells; note: potency is the fitted concentration of half-maximal effect; nearly all actives have a fitted effect of over 50% in size
* marks the source's active call; other numbers are inactive results; ? = inconclusive; . = no result given; [ ] = dose if it differs, or a comment. % is set by controls: 0 for no effect and ±100 for the full control effect.

SMILES	HCV inh	HCMV inh	FMDV inh	MARV entry inh	Lassa entry inh
OC(CNCC(c1ccc(Cl)cc1Cl)c1c[nH]c2ccccc12)c1ccccc1 (stereo not drawn)	?	-107.7*	?	7.94µM*	?
Cc1cnc(-n2ncc(C(=O)NCCCc3ccncc3)c2C)nc1-c1ccc(F)cc1	.	.	3.3%	.	.
NS(=O)(=O)c1ccc(Nc2nc(-c3ccc(O)cc3O)cs2)cc1	-22.4%	-91.0*	?	?	-22.8%
O=C(N/N=C/c1cccc(F)c1)c1ccc(Cl)cc1	-2.4%	-30.8	49.2%	?	0.6%
CC1=C[C@@H](COCc2ccccc2)O[C@@]2(C1)C(=O)N(Cc1ccc(Br)cc1)c1ccccc12	.	.	.	3.7%[14.2 µM]	?
CCCN(CC(=O)Nc1cc(Cl)ccc1Cl)C(=O)c1ccccc1SCC(=O)N1CCCC1	11.5%	?	-17.3%	-14.9%	7.1%
CC(=O)c1ccc(NC(=O)Cn2c(=O)c3cccn3c3ccccc32)cc1	.	?	-8.3%	.	1.78µM*
O=C(c1ccccc1)N1CCN(c2ccc(NCc3ccc4c(c3)OCO4)cc2)CC1	11.2µM*	-35.0	?	-0.9%	.
Cc1oc(-c2ccc(Cl)cc2)nc1CN1CCC(C(=O)NCc2cccnc2)CC1	14.1µM*	.	-16.6%	-28.7%	0.5%
CCN(c1ccccc1)S(=O)(=O)c1ccc(N2CCN(c3ccc(OC)cc3)CC2)nc1	7.0%	0.0	?	.	.
COc1ccccc1-n1cnnc1SCC(=O)Nc1cccc(S(=O)(=O)N2CCCCC2)c1	9.3%	-67.9*	.	0.6%	4.3%
C[C@H]1CN([C@@H](C)CO)C(=O)c2cccc(NC(=O)C3CC3)c2O[C@H]1CN(C)Cc1ccc(C(F)(F)F)cc1	3.1%	-88.4*	22.0%	.	.
O=C(Nc1ccc2c(c1)OCCO2)c1ccc(Br)s1	?	-5.3	?	7.94µM*	5.62µM*
CC(=O)Nc1ccc(C(=O)Nc2cccc(S(=O)(=O)N(C)c3ccccc3)c2)cc1	?	0.0	?	.	.
CN(C)CC(=O)N[C@@H]1C=C[C@@H](CC(=O)NCCN2CCCCC2)O[C@@H]1CO	.	-14.9	0.0%	.	.
CCCC(=O)c1cc(-c2nc3ccccc3n2C)n(C)c1	22.4µM*	17.3	7.6%	10.1%[46.1 µM]	2.2%
CN(C)/C=C(/C(=O)c1ccc(Cl)cc1)S(C)(=O)=O	24.3%	-103.1*	-6.3%	?	-4.6%
O=S(=O)(Nc1ccc2c(c1)OCCO2)c1cccc2nsnc12	25.7%	-68.0*	?	13.7%	19.4%
O=C(NCc1ccc2c3c(cccc13)C(=O)N2)c1cccs1	9.7%	9.4	-9.6%	.	.
O=C(c1cc([N+](=O)[O-])ccc1Cl)N1CCN(Cc2ccccc2)CC1	5.7%	-1.8	-16.8%	.	.
Cc1cc(NS(=O)(=O)c2ccc(NS(=O)(=O)c3ccc(CC(C)C)cc3)cc2)nc(C)n1	3.98µM*	?	69.5%	15.5%[46.1 µM]	2.4%[46.1 µM]
CC(C)c1ccc(C2=CC(c3cccc(Cl)c3)n3ncnc3N2)cc1 (stereo not drawn)	.	3.5	-14.3%	.	-21.8%[46.1 µM]
CN(Cc1ccon1)C(=O)c1cnn(-c2ncc3c(n2)-c2ccccc2CCC3)c1C1CC1	.	.	20.0%	.	.
CC(=O)CCc1ccc(OCC(=O)Nc2cccc(S(=O)(=O)N(C)c3ccccc3)c2)cc1	-26.0%	-7.9	-22.1%	-6.9%	-1.4%
O=C(CN1CCN(S(=O)(=O)N2CCOCC2)CC1)Nc1cc(Cl)ccc1Cl	?	-1.9	28.2µM*	?	.
SMILES	HCV inh	HCMV inh	FMDV inh	MARV entry inh	Lassa entry inh
Cc1ccccc1NC1(C#N)C(=O)Nc2ccccc21 (stereo not drawn)	-17.1%	42.0	-27.1%	-4.2%	-7.9%
CN1CCN(c2ccc(NC(=O)c3ccc(C(F)(F)F)cc3)cn2)CC1	11.2µM*	-37.6	?	?	?
CCC(C)Sc1oc(-c2ccco2)nc1S(=O)(=O)c1ccc(C)cc1 (stereo not drawn)	.	-15.9	26.2%	10µM*	-9.6%[46.1 µM]
CC(C)n1ncc2c(C(=O)N3CCN(c4ccccc4)CC3)cc(-c3ccccc3)nc21	?	-8.5	0.0%	.	.
COCCn1c(C)cc(C(=O)COc2cccnc2[N+](=O)[O-])c1C	-2.0%	-84.4*	-12.0%	23.9%[46.1 µM]	6.7%[46.1 µM]
CCC1CN(C(=O)N2CCC(C(=O)N3CCN(c4cc(C)ccc4C)CC3)CC2)c2ccccc2O1 (stereo not drawn)	.	?	17.8µM*	.	6.6%[46.1 µM]
Cn1c(=O)c2cc(NC(=O)CCc3ccc4c(c3)OCO4)ccc2n1Cc1ccc(F)cc1	.	?	-29.2%	.	.
Cc1cc(N/C=C(\C#N)S(=O)(=O)c2ccccc2Cl)nc(C)n1	13.3%	9.3	-4.6%	?	-19.9%
COc1ccc(-n2ncc3c2CC(C)(C)CC3NC(=O)c2ccnn2C)cc1 (stereo not drawn)	-26.5%	-6.6	-10.0%	.	.
COc1ccc(-c2csc3nc(-c4ccccc4C)oc(=O)c23)cc1OC	.	-9.2	-25.2%	7.0%[46.1 µM]	-0.4%[46.1 µM]
Cc1cc(C)n2nc(-c3ccc(Cl)cc3)cc2n1	3.1%	173.4	69.4%	.	.
CCN(CC)CCNC(=S)Nc1ccc2nc(N3CCOCC3)cc(C)c2c1	?	-25.4	-8.3%	.	.
O=C(NCc1nc2ccccc2[nH]1)C1=C[C@H](C2CCCCC2)C[C@H](OCc2ccc(CO)cc2)O1	-28.4%	-70.2*	-46.4%	.	.
Cc1ccccc1OCC(=O)Nc1ccccc1OCc1cc(=O)n2ccccc2n1	.	39.7	13.4%	.	10.9%[46.1 µM]
COC(=O)Nc1nc2ccc(Oc3ccc(NC(=O)Nc4ccccc4)cc3)cc2[nH]1	.	.	.	.	3.15µM*
CC(C)(C)c1ccc(-c2noc(CCC(=O)NCc3ccco3)n2)cc1	?	-81.2*	-8.4%	?	?
O=C(Nc1cccc(S(=O)(=O)c2cccc(NC(=O)C3CC3)c2)c1)C1CC1	5.62µM*	?	.	?	20.6µM*
Cc1cc(-c2nnc(-c3ccccc3)c(-c3ccccc3)n2)c(C)o1	?	-65.0*	-12.9%	?	-2.8%
CC1CC(C)CN(CCOCCSc2ccc(Cl)cc2)C1 (stereo not drawn)	?	0.8	20.3%	7.08µM*	?
O=C(O)CSc1c(-c2cccs2)[nH]c2ccccc12	-5.6%	-1.5	9.5%	8.1%	0.2%
O=C(c1cccs1)N1C[C@H](O)[C@H](n2cc(C3CC3)nn2)C[C@@H]1c1ccccc1	.	.	.	.	8.1%[46.1 µM]
COc1ccccc1N1CCN(c2nc(C)nc3c2oc2ccccc23)CC1	3.55µM*	-81.6*	28.2µM*	?	?
Cc1ccc(C)c(N2CCN(C(=O)C3CCCN(c4ncnc5c4nc4n5CCCCC4)C3)CC2)c1 (stereo not drawn)	-16.3%	-69.0*	?	.	.
COc1ccc(C(=O)NCCCn2nc(C)cc2C)cc1S(=O)(=O)N1CCOCC1	15.9%	-36.0	-7.8%	12.4%	-7.5%
